Sampled rows, rich in hits. Any-hit rate of the full collection: about 0.9%.
SSB-PriA inh = inhibitors of Klebsiella pneumoniae PriA binding to SSB C-terminal tail | AID 1272365 | inhibition, % at 33 µM | hit rate 0.6% among 430,000 | AlphaScreen SSBct-PriA binding, biotinylated peptide; in the data active means inhibition mostly above about 37%, no sharp cut-off; inactive means mostly below about 20%;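 further: plate controls were negative control peptide for no effect and reference peptide for full effect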
3CLpro inhibitor = SARS-CoV 3CLpro protease inhibition. P0C6X7. recombinant SARS-CoV 3CLpro, quenched FRET peptide cleavage. inhibition, % at 6 µM. hit rate 0.14% among 290,000. AID 1706; in the data active means inhibition above about 12%
MazEF act = activators of E. coli MazEF toxin-antitoxin RNase. P0AE70. FAM/BHQ RNA-DNA oligo cleavage fluorescence, 5 h. activation, % at 20 µM. hit rate 0.32% among 350,000; in the data active means activation above about 50%
Target sequence (P0AE70 whole entry, looked up): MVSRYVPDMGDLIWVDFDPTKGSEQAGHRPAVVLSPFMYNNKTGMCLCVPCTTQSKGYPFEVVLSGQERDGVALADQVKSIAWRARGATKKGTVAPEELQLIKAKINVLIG
Y pestis TopoI = blocks Yersinia pestis topoisomerase I activity | AID 504884 | Y. pestis Topo-I cleavage product accumulation, plate reader | activity, % at 10 µM | hit rate 0.064% among 360,000; in the data active means activity above about 50%, passing the limit was not always enough
* hit, by the source's call; i = inactive; . = no result shown.

SMILES	SSB-PriA inh	3CLpro inhibitor	MazEF act	Y pestis TopoI
Cc1ccc(N(C(=O)Cn2nnc3ccccc32)C(C(=O)NCc2ccco2)c2ccc(C)o2)cc1 (configuration not stated)	-15	10	5	6
CCCNC(=O)Cn1c(=O)/c(=C/c2ccc(-c3cccc([N+](=O)[O-])c3)o2)s/c1=C\C(=O)C(C)(C)C	-10	.	54*	-12
CCOC(=O)/C=c1/s/c(=C/c2ccc3cc(OC)ccc3c2)c(=O)n1CC(=O)NCC1CCCO1 (configuration not stated)	-10	.	80*	3
O=C(N/N=C/C=C/c1ccccc1)c1cccc(Br)c1	.	1	53*	9
N#Cc1ccc(NC(=O)CN2C(=O)COc3ccccc32)cc1	49	.	.	.
Cc1ccc(NC(=S)Nc2cccc3ccccc23)cc1	30	4	5	-24
Cc1cc(N=Nc2ccccc2C)ccc1N	81*	.	-2	-8
CC(C)NC(=O)CCn1cnc2c([nH]c3ccc(Br)cc32)c1=O	-18	.	.	.
CC(=O)Nc1ccc(C(=O)CSc2cc(C)c3cccc(C)c3n2)cc1	-3	-1	78*	24
CNc1nc(SCc2ccc(C)cc2)nc2c1CCCC2	-17	-4	2	5
CCOC(=O)N1c2ccccc2Sc2ccccc21	-39	6	-6	1
Cc1ccc(CC(=O)Nc2nnc(-c3ccco3)o2)c(C)c1	41*	.	.	.
NCCCn1ccnc1-c1ccccc1	-7	.	.	.
CCCCCCCN1C2=NCCCN2c2ccccc21	-16	-1	926*	5
CN(C)c1ccc(CN(CC2CCCO2)C(=O)c2cc3ccccc3o2)cc1 (configuration not stated)	25	.	-6	30
COc1cc2cnc(-c3ccccc3)c(-c3cccc(C(F)(F)F)c3)c2cc1OC	45*	.	5	23
CCOc1ccc(C(=O)Nc2c(N)nc(SCc3ccc(Cl)cc3Cl)[nH]c2=O)cc1	9	.	.	.
O=C(Nc1nc(-c2ccccn2)cs1)c1ccc(C(=O)c2ccccc2)cc1	32	.	.	.
COc1ccc(OCCNc2cc(Cl)ccc2[N+](=O)[O-])cc1	-11	1	147*	-8
CN1CCN(n2c3c(c(SCC(=O)Nc4nc5ccccc5s4)nc2=O)CCC3)CC1	-15	.	.	.
CCCCCCCCNC(=O)/C(C#N)=C/c1ccccc1[N+](=O)[O-]	6	-1	122*	12
Cn1ncc(C#N)c1N=CN1CCCCC1	-22	.	.	.
Cn1c(C(F)(F)F)nn(CCNC(=O)CSc2ccc(F)cc2)c1=O	-17	.	.	.
C=CCN1C(=O)C(C)(C)COc2cc(NS(=O)(=O)c3c(C)c(C)cc(C)c3C)ccc21	-9	.	.	.
O=C(CSc1ncnc2c1nnn2-c1ccccc1)N1CCc2ccccc21	-21	.	.	.
SMILES	SSB-PriA inh	3CLpro inhibitor	MazEF act	Y pestis TopoI
O=C(Nc1ccc(O)c(-c2nc3ccccc3s2)c1)c1cccs1	8	2	53*	-2
COc1ccc(Nc2cc(C)nc3c(C)ccc([N+](=O)[O-])c23)cc1	112*	.	.	.
NS(=O)(=O)c1ccc(NC(=O)CN2CC(=O)Oc3ccccc32)cc1	94*	.	.	.
Cn1c(=O)c(N)c2c3c(c(Br)ccc31)C(=O)c1ccccc1-2	42*	-3	i	0
CCn1ccc(C(=O)Nc2nc(-c3ccccn3)cs2)n1	95*	.	.	.
COc1ccc2nc(SCC(=O)Nc3ccc(S(=O)(=O)N4CCCC4)cc3)c(C#N)cc2c1	0	2	10	-2
O=C(NCCN1CCOCC1)c1ccc(Cl)c(S(=O)(=O)N2CCCC2)c1	39*	-2	0	5
Clc1ccc(NNc2ccnc3cc(Cl)ccc23)cc1	76*	-6	6	-1
O=C(Nc1nc(-c2ccccn2)cs1)c1ccc(=O)[nH]c1	95*	.	.	.
CNc1cc(N2CCCCCC2)ccc1[N+](=O)[O-]	27	5	2	13
O=[N+]([O-])c1ccc(N2CCNCC2)c2ncccc12	53*	5	.	.
O=C(O)CSCC(=O)Nc1cc(C(F)(F)F)ccc1Cl	-6	-2	3	4
COc1ccc2cc(/C=C/C(=O)c3ccco3)c(Cl)nc2c1	.	-2	.	.
COC(=O)C(N=Nc1ccc(-c2ccccc2)cc1)=C(O)CCl	-5	.	.	.
C=CCN1C(=O)C(C)(C)COc2ccc(NS(=O)(=O)c3ccc(OC)cc3OC)cc21	3	.	.	.
COc1ccc(OC)c(/C=C/c2nc3ccccc3[nH]c2=O)c1	-3	-2	240*	2
CC(=O)C(=NNc1ccccc1[N+](=O)[O-])N1CCCc2ccccc21	56*	.	.	.
Cc1cc(C)cc(C(=O)N2CCN(c3nccn3-c3cccc(Cl)c3)CC2)c1	73	.	.	.
Nc1cc(C(=O)O)c(N)c2c1C(=O)c1ccccc1C2=O	74*	2	-95	16
O=C(NCCN1CCOCC1)c1ccc2c(c1)N(Cc1ccc(F)cc1)C(=O)CS2	10	10	-8	-9
O=C(Nc1nc2ccc3ccccc3c2s1)c1ccc(S(=O)(=O)N2CCc3ccccc3C2)cc1	-1	.	.	.
COc1ccc2c(c1)C(c1cccs1)=NNC(c1ccncc1)=N2	28	-3	242*	-7

Screening data (PubChem BioAssay)
